Measurements taken from PubChem BioAssay (NCI).
The panel holds about 83,000 compounds, 20% with a hit somewhere; the sample as a whole holds those more often.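 Step 1: grow cells in 96-well plates. Step 2: add test compound at a single concentration. Step 3: incubate 48 h. Step 4: record percent growth.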 Values without a mark were called inactive. The source made the active and inactive calls. The calls were made as follows: active = growth percent below 10; inactive = the rest.

System: HL-60(TB) leukemia
Assay: NCI-60 one-dose screen, 48 h (100 = growth as untreated, 0 = no growth, -100 = all killed)
Conditions: 10 µM unless noted

| Compound | growth |
| --- | --- |
| COc1cc(-c2cc(C(=O)Nc3nc4ccccc4s3)nc3cc(-c4ccccc4)nn23)cc(OC)c1OC | 48.3% |
| C=C1C(=O)O[C@H]2[C@H]1CC/C(COC(=O)NCc1ccc(Cn3c(=O)sn(CCCC)c3=O)cc1)=C\CC[C@@]1(C)O[C@@H]21 | -33.2% (active) |
| CCn1c(SC/C(=N/O)c2ccccc2)nnc1-c1ccccc1 | 103% |
| COc1cc2c(cc1-c1c(C)noc1C)ncc1nc(C3CC3)n([C@H](C)COC(F)F)c12 | 31% |
| COc1cc(/C=C/C(=O)c2ccc(-n3cc(CN4CCN(c5cc6c(cc5F)c(=O)c(C(=O)O)cn6C5CC5)CC4)nn3)cc2)cc(OC)c1OC | 98.8% |
| CC(=O)OC1/C=C\CC/C=C\C1 (configuration not stated) | 101% |
| CN1C(=O)c2cc(Cl)nc3c(NC(=O)c4cccc(Cl)c4)c(Cl)c(NC(=O)c4cccc(Cl)c4)c1c23 | -30.7% (active) |
| COc1ccc(NC(=O)c2ccc(NC3=C(c4ccc(Cl)cc4)C(=O)NC3=O)cc2)cc1 | 80.3% |
| C=C1C(=O)O[C@H]2[C@H]1CC/C(COC(=O)NCCOCCOCC(=O)Nc1ccc(OC)c(C(N)=O)c1O)=C\CC[C@@]1(C)O[C@@H]21 | -6.3% (active) |
| COc1ccc2nc(-c3ccc(OC)c(OC)c3)cc(-c3nnc(SCC(=O)Nc4ccc(C(C)=O)cc4)o3)c2c1 | 77.7% |
| O=[N+]([O-])c1ccccc1CN1CCCCC1 | 101% |
| COc1cc(/C=C/C(=O)c2c(C)nc3ccccc3c2/C=C/c2ccc(C)cc2)cc(OC)c1OC | 12.5% |
